According to PubChem BioAssay (NCI):
Where “and” joins values, the source holds several entries; their conditions need not be identical. Identical values can stand only once. This is part of a sample that, as a whole, favours compounds with a hit. Of some 83,000 tested, about 20% had one in any assay.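 Cell lines were cultured in 96-well plates, exposed to a single compound concentration, and assessed for percent growth 48 hours later.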 A number with no mark means an inactive call. Calls of active or inactive are those of the source. Rule for the calls: active = growth percent below 10; inactive = the rest.

Tests used:
Assay in all cases: NCI-60 one-dose screen, 48 h (100 = growth as untreated, 0 = no growth, -100 = all killed)
Conditions in all cases: 10 µM unless noted
[1] = test system: HCT-15 colon
[2] = test system: HT29 colon
[3] = test system: SNB-75 CNS
[4] = test system: SNB-19 CNS
[5] = test system: U251 CNS
[6] = test system: PC-3 prostate
[7] = test system: SK-MEL-5 melanoma
[8] = test system: UACC-62 melanoma
[9] = test system: LOX IMVI melanoma
[10] = test system: SK-MEL-28 melanoma
[11] = test system: SK-MEL-2 melanoma
[12] = test system: SN12C renal
[13] = test system: UO-31 renal
[14] = test system: TK-10 renal
[15] = test system: ACHN renal
[16] = test system: CAKI-1 renal
[17] = test system: A498 renal
[18] = test system: HL-60(TB) leukemia
[19] = test system: CCRF-CEM leukemia
[20] = test system: EKVX NSCLC

CCCCCCCCCCCCCCCCCCn1cc[n+](C)c1
growth [1]: 3.3% (active) and -54.8% (active)
growth [2]: -42.1% (active) and -36.8% (active)
growth [3]: -74.4% (active) and -55.1% (active)
growth [4]: -47.5% (active) and -68% (active)
growth [5]: -0.673% (active) and -63.9% (active)
growth [6]: -7.74% (active) and -8.63% (active)
growth [7]: -81.1% (active) and -74.1% (active)
growth [8]: -70.9% (active) and -82.1% (active)
growth [9]: 0.132% (active) and -52.2% (active)
growth [10]: -49.4% (active) and -52.8% (active)
growth [11]: -61.3% (active) and -51.7% (active)
growth [12]: -52.5% (active) and -68.4% (active)
growth [13]: -61.4% (active) and -66.1% (active)
growth [14]: -70.2% (active) and -72.4% (active)
growth [15]: -12.4% (active) and -43.5% (active)
growth [16]: -67.3% (active) and -78.6% (active)
growth [17]: -50.9% (active) and -44.9% (active)
growth [18]: 3.76% (active) and 2.22% (active)
growth [19]: 34% and 67.8%

CC(C)COC(=O)Cc1ccccc1
growth [1]: 109%
growth [2]: 101%
growth [3]: 99.9%
growth [4]: 109%
growth [5]: 101%
growth [6]: 97.6%
growth [7]: 98.7%
growth [8]: 107%
growth [9]: 101%
growth [10]: 112%
growth [20]: 109%
growth [12]: 94.2%
growth [13]: 102%
growth [14]: 95.3%
growth [15]: 108%
growth [16]: 101%
growth [17]: 81.1%
growth [18]: 109%
growth [19]: 95.3%

C/C(=N/OC(=O)N(C)C)c1ccc(Cl)c(Cl)c1
growth [1]: 107%
growth [2]: 95.2%
growth [3]: 116%
growth [4]: 99.4%
growth [5]: 105%
growth [6]: 93.7%
growth [7]: 99.3%
growth [8]: 97.8%
growth [9]: 99.2%
growth [10]: 105%
growth [20]: 123%
growth [12]: 95%
growth [13]: 94.7%
growth [14]: 101%
growth [15]: 112%
growth [16]: 102%
growth [17]: 99.6%
growth [18]: 112%
growth [19]: 98.2%

CNC(=O)CCl
growth [1]: 101%
growth [2]: 102%
growth [3]: 96%
growth [4]: 104%
growth [5]: 94.7%
growth [6]: 94.6%
growth [7]: 96.4%
growth [8]: 96.1%
growth [9]: 100%
growth [10]: 107%
growth [11]: 101%
growth [12]: 96.9%
growth [13]: 96.5%
growth [14]: 99.9%
growth [15]: 114%
growth [16]: 94.9%
growth [17]: 92.1%
growth [18]: 119%
growth [19]: 94%

ClCc1ccc(Cl)c(Cl)c1
growth [1]: 98.6%
growth [2]: 109%
growth [3]: 104%
growth [4]: 96.6%
growth [5]: 100%
growth [6]: 91.9%
growth [7]: 92.2%
growth [8]: 97.9%
growth [9]: 104%
growth [10]: 111%
growth [12]: 97.9%
growth [13]: 91.2%
growth [15]: 96.8%
growth [16]: 109%
growth [17]: 95.5%
growth [18]: 105%
growth [19]: 96.3%

O=c1c2ccccc2nc(-c2ccccc2Cl)n1-c1nnc(C(F)(F)F)s1
growth [1]: 21.1%
growth [2]: 30.3%
growth [3]: 53.9%
growth [4]: 33.2%
growth [5]: 16.6%
growth [6]: 20%
growth [7]: 9.47% (active)
growth [8]: 10.3%
growth [9]: 31.3%
growth [10]: 30.2%
growth [12]: 21.9%
growth [13]: 19.4%
growth [14]: 42%
growth [15]: 51.8%
growth [16]: 3.51% (active)
growth [17]: -7.82% (active)
growth [18]: 1.24% (active)
growth [19]: 7.41% (active)

N#CC(C#N)=C(C#N)C#N
growth [1]: 97.9%
growth [2]: 110%
growth [3]: 87.7%
growth [4]: 102%
growth [5]: 99.8%
growth [6]: 96.8%
growth [7]: 102%
growth [8]: 101%
growth [9]: 52.3%
growth [10]: 105%
growth [12]: 110%
growth [13]: 90.9%
growth [15]: 94.8%
growth [16]: 125%
growth [17]: 110%
growth [18]: 107%

CC1=C2[C@H]3OC(=O)[C@@H](C)[C@@H]3CC[C@@]2(C)C=CC1=O
growth [1]: 95.3%
growth [2]: 118%
growth [3]: 88.3%
growth [4]: 110%
growth [5]: 101%
growth [6]: 50.5%
growth [7]: 112%
growth [8]: 93%
growth [9]: 99.1%
growth [10]: 122%
growth [20]: 121%
growth [12]: 100%
growth [13]: 99.2%
growth [14]: 107%
growth [16]: 112%
growth [17]: 125%
growth [18]: 87.3%
growth [19]: 94.6%

CC[C@H](C)[C@H](NC(=O)C12CC(NC)(C1)C2)C(=O)N(C)[C@H](C[C@@H](OC(C)=O)c1nc(C(=O)N[C@@H](Cc2ccccc2)C[C@H](C)C(=O)OC)cs1)C(C)C
growth [1]: 18.4%
growth [2]: -4.54% (active)
growth [3]: 23.5%
growth [4]: 33.5%
growth [5]: 12.7%
growth [6]: 23.6%
growth [7]: -31.7% (active)
growth [8]: 45%
growth [9]: 5.36% (active)
growth [10]: 53.4%
growth [20]: 37.3%
growth [12]: 47.2%
growth [13]: 40.7%
growth [14]: 48.5%
growth [15]: 33.9%
growth [16]: 91.2%
growth [17]: -0.0952% (active)
growth [18]: -32.5% (active)
growth [19]: 1.27% (active)

Cc1cc(N(CCCl)CCCl)ccc1/C=N\NC(=O)c1cccnc1
growth [1]: 93% and 85.1%
growth [2]: 90.9% and 101%
growth [3]: 71.5% and 86.4%
growth [4]: 94.1% and 105%
growth [5]: 82.9% and 93.2%
growth [6]: 84.3% and 77.6%
growth [7]: 88.8% and 79.1%
growth [8]: 45% and 60.5%
growth [9]: 69.4%
growth [10]: 108% and 97.8%
growth [20]: 97.9% and 95.8%
growth [12]: 67.8% and 75.5%
growth [13]: 80.3% and 83.4%
growth [14]: 89.2% and 103%
growth [15]: 72.6% and 84%
growth [16]: 36.2% and 41.5%
growth [17]: -85.4% (active) and -89.4% (active)
growth [18]: 60%
growth [19]: 60.2% and 62.1%

C[N+]12CCC34C5=CC(=O)C(=O)C=C5[N+]5(C)C(=O)CC6OCC=C(C1)C(CC32)C6C45 (stereo not given)
growth [1]: 103%
growth [2]: 104%
growth [3]: 109%
growth [4]: 104%
growth [5]: 104%
growth [6]: 106%
growth [7]: 97.5%
growth [8]: 106%
growth [9]: 118%
growth [10]: 108%
growth [11]: 120%
growth [12]: 105%
growth [13]: 96.7%
growth [15]: 101%
growth [16]: 116%
growth [17]: 126%
growth [18]: 84.2%
growth [19]: 102%

CC1=C([Te]c2ccccc2)C(=O)c2ccccc2C1=O
growth [1]: -43.6% (active)
growth [2]: -22.7% (active)
growth [3]: -25.6% (active)
growth [4]: 2.43% (active)
growth [5]: -30.1% (active)
growth [6]: -30.8% (active)
growth [7]: -95% (active)
growth [8]: -24.9% (active)
growth [9]: -41.7% (active)
growth [10]: -64.4% (active)
growth [20]: -38.6% (active)
growth [12]: 5.18% (active)
growth [13]: -33.4% (active)
growth [14]: -33% (active)
growth [15]: -86.6% (active)
growth [16]: -46.5% (active)
growth [17]: -66% (active)
growth [18]: 12.7%
growth [19]: -44.9% (active)

C[C@]12CCc3nc(-c4ccc(O)c(O)c4)sc3C1=CC[C@@H]1[C@@H]2CC[C@]2(C)C(=O)CC[C@@H]12
growth [1]: 26%
growth [2]: 77.7%
growth [3]: 92.3%
growth [4]: 75%
growth [5]: 40.5%
growth [6]: 34.3%
growth [7]: 78.5%
growth [8]: 91.5%
growth [9]: 89.1%
growth [10]: 84.6%
growth [20]: 95.7%
growth [12]: 72.7%
growth [13]: 43%
growth [14]: 53.6%
growth [15]: 51.3%
growth [16]: 39.7%
growth [17]: 113%
growth [18]: 51.4%
growth [19]: 47.5%

COc1ccc2c(c1)c(-c1nc(-c3cn(C)c4ncccc34)cs1)cn2CCCCN1CCOCC1
growth [1]: -42.1% (active)
growth [2]: -87.8% (active)
growth [3]: 43.6%
growth [4]: 35.1%
growth [5]: -55.3% (active)
growth [6]: 31.3%
growth [7]: 14.5%
growth [8]: 3.59% (active)
growth [9]: -78.8% (active)
growth [10]: -93.5% (active)
growth [20]: 60.2%
growth [12]: 68%
growth [13]: 34%
growth [14]: 69.9%
growth [15]: 32%
growth [16]: 41.4%
growth [17]: 58.1%
growth [18]: 24.7%
growth [19]: 2.06% (active)

O=NN(c1ccccc1)c1ccccc1
growth [1]: 103%
growth [2]: 119%
growth [3]: 101%
growth [4]: 106%
growth [5]: 99.2%
growth [6]: 98%
growth [7]: 98.6%
growth [8]: 95.4%
growth [9]: 100%
growth [10]: 114%
growth [11]: 105%
growth [12]: 98.1%
growth [13]: 96%
growth [14]: 103%
growth [15]: 118%
growth [16]: 102%
growth [17]: 101%
growth [19]: 98.9%

Oc1ccccc1C=NCCN=Cc1ccccc1O.[Fe]
growth [1]: 101%
growth [2]: 72.4%
growth [3]: 77.2%
growth [4]: 87.1%
growth [5]: 26.4%
growth [6]: 79.2%
growth [7]: 66.5%
growth [8]: 58.4%
growth [9]: -80.2% (active)
growth [10]: 117%
growth [20]: 110%
growth [12]: 52%
growth [13]: 72.3%
growth [14]: 115%
growth [15]: 92.3%
growth [16]: 98.1%
growth [17]: 65.5%
growth [18]: 44.5%
growth [19]: -32.9% (active)
